{"source": "PubChem BioAssay AID602123", "about": "(The Scripps Research Institute Molecular Screening Center, 2011)", "note": "Screen size: about 360,000 compounds; about 1,500 (0.42%) were called active. Only a selection was taken, and actives are over-represented in it overall. Values without a mark were called inactive. Rule as the data show it: active = inhibition above about 13% (passing the limit was not always enough); inactive = the rest."}
{"target": "Lon protease (Escherichia coli (strain K12)) (UniProt P0A9M0)", "sequence (P0A9M0 whole entry, looked up)": "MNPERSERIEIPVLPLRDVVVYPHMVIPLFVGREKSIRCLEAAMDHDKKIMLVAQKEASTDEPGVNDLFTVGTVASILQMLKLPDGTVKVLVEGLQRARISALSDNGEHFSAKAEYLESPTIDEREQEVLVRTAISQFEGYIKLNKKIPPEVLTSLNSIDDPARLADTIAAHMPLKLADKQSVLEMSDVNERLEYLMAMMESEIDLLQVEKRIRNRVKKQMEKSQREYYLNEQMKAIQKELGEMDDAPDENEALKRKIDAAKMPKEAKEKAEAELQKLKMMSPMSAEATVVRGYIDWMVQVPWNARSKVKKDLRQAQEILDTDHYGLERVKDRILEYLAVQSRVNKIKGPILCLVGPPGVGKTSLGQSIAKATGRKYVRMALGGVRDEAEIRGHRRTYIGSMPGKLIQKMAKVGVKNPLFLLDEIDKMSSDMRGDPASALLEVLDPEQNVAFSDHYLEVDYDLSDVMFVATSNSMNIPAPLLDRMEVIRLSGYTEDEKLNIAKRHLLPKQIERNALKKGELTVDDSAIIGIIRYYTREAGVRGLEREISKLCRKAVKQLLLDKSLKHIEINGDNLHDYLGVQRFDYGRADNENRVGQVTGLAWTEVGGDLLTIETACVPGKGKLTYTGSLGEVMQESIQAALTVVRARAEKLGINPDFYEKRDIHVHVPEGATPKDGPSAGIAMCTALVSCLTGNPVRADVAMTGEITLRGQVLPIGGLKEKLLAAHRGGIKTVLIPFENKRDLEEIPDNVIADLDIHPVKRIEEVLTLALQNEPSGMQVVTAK", "experiment": "E. coli eLon protease inhibition – biochemical, fluorescence polarization, primary screen (AID 602123);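 also: 0% = enzyme with probe and DMSO and 100% = no enzyme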", "conditions": "purified E. coli Lon protease, at 7.94 µM, hits give high values"}
{"smiles": "CCN(CC)CCCNC(=O)c1cn(C)c2ccc(S(=O)(=O)N(C)C3CCCCC3)cc2c1=O", "inhibition": "21.3% (active)"}
{"smiles": "C=CCSc1ccc(S(=O)(=O)N2CCN(C)CC2)cn1", "inhibition": "2.87%"}
{"smiles": "COc1ccc(NC(=O)CN2C(=O)COc3ccc(S(=O)(=O)N4CCOCC4)cc32)c(OC)c1", "inhibition": "-3.19%"}
{"smiles": "CCCn1c(SCC(=O)Nc2c(C)cccc2C)nnc1C(C)C", "inhibition": "14.6% (active)"}
{"smiles": "CN(Cc1cn(Cc2ccc(C(F)(F)F)cc2)nn1)C1CN(Cc2cn(Cc3ccc(C(F)(F)F)cc3)nn2)S(=O)(=O)C1", "note": "(stereo unspecified)", "inhibition": "4.67%"}
{"smiles": "CC(C)(C(=O)N1CCC1(C)C(=O)NS(=O)(=O)c1ccc(Br)cc1)c1ccccc1", "note": "(stereo unspecified)", "inhibition": "-2.78%"}
{"smiles": "CCOCCCNS(=O)(=O)Cc1ccccc1", "inhibition": "5.68%"}
{"smiles": "Cc1ccccc1S(=O)(=O)NC(=O)C1(C)CCN1C(=O)C1(c2ccccc2)CCCC1", "note": "(stereo unspecified)", "inhibition": "-3.92%"}
{"smiles": "Cc1cc2nc3c(=O)n(Cc4ccccc4)c(=O)[nH]c3nc2cc1N", "inhibition": "182% (active)"}
{"smiles": "N#Cc1cc([N+](=O)[O-])ccc1NCC1CCCO1", "note": "(stereo unspecified)", "inhibition": "7.82%"}
{"smiles": "COc1ccc(C2c3ccc(O)cc3Oc3ncn(CCCO)c(=N)c32)cc1OC", "note": "(stereo unspecified)", "inhibition": "58.2% (active)"}
{"smiles": "C/C(=N/NC(=O)CSc1ccccn1)c1ccc([N+](=O)[O-])cc1", "inhibition": "-0.59%"}
{"smiles": "CCn1nnnc1SCC(=O)c1ccc(C)cc1C", "inhibition": "-3.48%"}
{"smiles": "Cc1cccc(-c2nnc(SCC(=O)O)n2Cc2ccccc2)c1", "inhibition": "-7.43%"}
{"smiles": "Cc1ccc2cccc(S(=O)(=O)N3CCN(c4ccccc4F)CC3)c2n1", "inhibition": "1.99%"}
{"smiles": "C=CCn1c(=S)sc2c(=O)[nH]c(C)nc21", "inhibition": "5.17%"}
{"smiles": "CCCN(CCC)C(=O)C1c2ccccc2Oc2ccccc21", "inhibition": "151% (active)"}
{"smiles": "Cc1cc(NS(=O)(=O)c2ccc(NC(=S)NC(=O)c3ccc(F)cc3Cl)cc2)no1", "inhibition": "2.44%"}
{"smiles": "Cn1nc(C(F)(F)F)c2cc(NC(=O)OCC(C)(C)C)sc21", "inhibition": "-3.72%"}
{"smiles": "NC1=C([N+](=O)[O-])C(c2ccccc2)C2=C(CCCC2=O)O1", "note": "(stereo unspecified)", "inhibition": "-4.86%"}
{"smiles": "Cc1cnc(CN(C)C(=O)C2CCC(=O)N(CCc3cccc(F)c3)C2)[nH]1", "note": "(stereo unspecified)", "inhibition": "0.28%"}
{"smiles": "COc1ccc(S(=O)(=O)N2CCOCC2)cc1NC(=O)COc1ccccc1", "inhibition": "-17.8%"}
{"smiles": "COCCn1c(N)c(N(Cc2ccccc2)C(=O)C2CCCCC2)c(=O)[nH]c1=O", "inhibition": "-5.01%"}
{"smiles": "O=C(N/N=C1\\CCSC1)c1cc(Cl)ccc1O", "inhibition": "-2.2%"}
{"smiles": "COCCNC(=O)Nc1ccc2nc(-c3ccco3)c(-c3ccco3)nc2c1", "inhibition": "25.9% (active)"}
{"smiles": "CN1/C(=c2/s/c(=C3/C(=O)N(c4ccccc4)NC3=Nc3ccccc3)n(C)c2=O)C(C)(C)c2ccccc21", "inhibition": "-167%"}
{"smiles": "OCCC1CN(Cc2cccc(O)c2)CCN1CCc1ccccc1", "note": "(stereo unspecified)", "inhibition": "-2.49%"}
{"smiles": "COC(=O)CSc1ccc2nnc(CCNS(=O)(=O)c3ccc(C)cc3)n2n1", "inhibition": "-1.61%"}
{"smiles": "COc1ccc(C(CC(=O)c2ccccc2)S(=O)(=O)c2ccccc2)cc1", "note": "(stereo unspecified)", "inhibition": "-2.33%"}
{"smiles": "Cc1ccc(Cc2c(-c3ccco3)nc3ccc(Cl)cn23)cc1", "inhibition": "-7.56%"}
{"smiles": "CC(C)CCN(C(=O)c1csnn1)C(C(=O)NC1CCCC1)c1ccccc1", "note": "(stereo unspecified)", "inhibition": "5.69%"}
{"smiles": "Cc1nc2nc3c(cn2n1)C(=O)CC(c1ccccc1)C3", "note": "(stereo unspecified)", "inhibition": "6.37%"}
{"smiles": "C/C(CC(=O)Nc1ccc(Cl)cc1)=N\\NC(=O)C(=O)NCCO", "inhibition": "-5.9%"}
{"smiles": "O=C(COC(=O)c1cccc(Br)c1)Nc1cccc2c1C(=O)c1ccccc1C2=O", "inhibition": "-3.73%"}
{"smiles": "COc1ccc(OC)c(NC(=O)N[C@H](Cc2ccccc2)C(=O)NN)c1", "inhibition": "-10.1%"}
{"smiles": "CN(C)c1ccc(C2N(C)C(=O)c3ccccc3N2C)cc1", "note": "(stereo unspecified)", "inhibition": "-1.4%"}
{"smiles": "O=S1(=O)CC(N2CCN(CCO)CC2)CN1Cc1cn(Cc2ccc(Cl)cc2)nn1", "note": "(stereo unspecified)", "inhibition": "-4.7%"}
{"smiles": "CC(=O)Nc1ccc(NC(=S)NC(=O)c2ccc([N+](=O)[O-])c(C)c2)cc1", "inhibition": "-3.89%"}
{"smiles": "COc1ccc(C)cc1S(=O)(=O)Nc1cc2c3c(c1)CCC(=O)N3CCC2", "inhibition": "0.26%"}
{"smiles": "CCNC(=S)N1CCN(S(=O)(=O)c2ccc(Cl)s2)CC1", "inhibition": "3.82%"}
{"smiles": "COc1ccc(S(=O)(=O)N2CCOCC2)cc1NC(=O)CSc1cc(C)ccc1C", "inhibition": "-9.45%"}
{"smiles": "Cc1ccc2c(c1)nnc1nnc(SCC(=O)O)n12", "inhibition": "62% (active)"}
{"smiles": "Cc1ccc2nc(N3C(=O)C(O)=C(C(=O)c4ccco4)C3c3cccc(O)c3)sc2c1", "note": "(stereo unspecified)", "inhibition": "-1.95%"}
{"smiles": "COc1ccc(C2CC(c3cccs3)Nc3nnnn32)cc1", "note": "(stereo unspecified)", "inhibition": "-1.58%"}
{"smiles": "CC1CC(C)CN(c2ccc(S(=O)(=O)N3CCOCC3)cc2)C1", "note": "(stereo unspecified)", "inhibition": "4.68%"}
{"smiles": "O=C(CN1CCN(S(=O)(=O)c2cccc(Cl)c2)CC1)N1CCCCC1", "inhibition": "-0.39%"}
{"smiles": "Cc1cc(OCC(=O)N(C)c2c(N)n(Cc3ccccc3)c(=O)[nH]c2=O)c(C(C)C)cc1Cl", "inhibition": "-1.64%"}
{"smiles": "Cc1cccc(C)c1N1CCN(S(=O)(=O)N2CCCCC2)CC1", "inhibition": "2.21%"}
{"smiles": "CN(C(=O)COC(=O)Cn1cnc2c1c(=O)n(C)c(=O)n2C)C1(C#N)CCCCC1", "inhibition": "-2.86%"}
{"smiles": "CCN(CCCCOC(=O)c1ccc(OC)c(OC)c1)C(C)Cc1ccc(OC)cc1", "note": "(stereo unspecified)", "inhibition": "-2.66%"}
{"smiles": "Cc1ccn2cc(-c3nonc3C)cc2c1", "inhibition": "25.1% (active)"}
{"smiles": "COc1ccc(C2C(C#N)=C(N)Oc3cc(N)ccc32)cc1OC", "note": "(stereo unspecified)", "inhibition": "-24.5%"}
{"smiles": "CCCC(O)(CCC)C(=O)NN(C(=O)CCl)c1cccc(C)c1", "inhibition": "12.8% (active)"}
{"smiles": "COc1ccc(C2C3=C(OC(C)=O)c4ccccc4C3=Nc3c2c(=O)n(C)c(=O)n3C)cc1", "note": "(stereo unspecified)", "inhibition": "-3.27%"}
{"smiles": "O=C(O)Cc1ccc(NC(=O)C2CCCCC2C(=O)O)cc1", "note": "(stereo unspecified)", "inhibition": "-2.29%"}
{"smiles": "CCS(=O)(=O)n1nc(-c2ccccc2)nc1SCc1ccccc1", "inhibition": "0.39%"}
{"smiles": "CN1c2ccc(C=O)c3c(C=O)ccc(c23)N(C)C1(C)C", "inhibition": "117% (active)"}
{"smiles": "Cc1ccc(C(=O)OCC(=O)NCc2cc(C)c(O)c(C)c2)cc1S(=O)(=O)N1CCCCC1", "inhibition": "-7.17%"}
{"smiles": "CN(C)Cc1c(C(=O)N/N=C/c2ccccc2OCc2ccc(F)cc2)nnn1-c1nonc1N", "inhibition": "18.9% (active)"}
{"smiles": "COc1cc(OC)c2ccc(=O)oc2c1C(CCN1CCN(c2ccccc2)CC1)c1ccc2c(c1)OCO2", "note": "(stereo unspecified)", "inhibition": "-2.01%"}
{"smiles": "COc1ccccc1C(=O)NCCC(=O)NC(C)CCc1ccccc1", "note": "(stereo unspecified)", "inhibition": "2.26%"}
